Among the data in PubChem BioAssay AID720519 (National Center for Advancing Translational Sciences (NCATS), 2013) are Potency values, retold here.

Results filed as inconclusive are left out. Where a call stands in place of a potency, no number is given. Activity calls are given as the source filed them. The call rests on the fitted dose curve; in most records, active means well fitted activation curve with a large enough effect; inconclusive means small, poorly fitted or top-dose-only effect; inactive means flat fitted curve, though single readings scatter.

The test in a line: qHTS for Inhibitors of Cell Surface uPA Generation: Confirmatory Assay for Cherry-picked Compounds. The note with it: cell surface uPA activity generation, qHTS confirmation; series mostly up to 115 µM. In a few lines:
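RAW 264.7 cells at 4000/well, incubated overnight, then treated with compounds. After 24 h at 37 C, viability was read by ATPlite luminescence. An increase in signal indicates blocked uPA-dependent LF entry.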
On the technique in general: qHTS replaces the single test concentration by a dilution series.
For `CCN(CC)S(=O)(=O)c1ccc(NC(=S)Nc2ccc(F)cc2)cc1`, the Potency result is “inactive”. With `COc1ccc(N2CCN(C(=O)COc3ccc4c(C)c(C)c(=O)oc4c3C)CC2)cc1`, the Potency result was “inactive”. Consider `COc1ccc(-c2cc(-c3ccccc3)nc3ncnn23)cc1`, for which the Potency entry was “inactive”.

As for `O=C(CN(c1ccccc1F)S(=O)(=O)c1ccccc1)Nc1ccc2c(c1)OCCO2`, the Potency entry is “inactive”. The entry for `CCc1cc(CC)c(/C=N/NC(N)=O)c(CC)c1` is “inactive”. The entry for `O=C(COC(=O)/C=C/c1cccc(F)c1)Nc1ccccc1` is “inactive”.

Take `COc1ccc(Cl)cc1NC(=O)CSc1nc(=O)n(CCN(C)C)c2c1CCCC2`: the Potency entry is “inactive”. The entry for `CC(C)NC(=O)NC(=O)CN1C(=O)NC(Cc2c[nH]c3ccccc23)C1=O` (stereo not drawn) is “inactive”; for `Cc1nc2ncccn2c1-c1csc(Nc2ccc(S(N)(=O)=O)cc2)n1` it is “inactive”. Consider `Cn1c(=O)c2c(ncn2CCO)n(C)c1=O`, for which the Potency result is “inactive”. Consider `CCOC(=O)C1CCCN(CC(=O)Nc2ccc(C(=O)Nc3ccccc3OC)cc2)C1` (stereo not drawn), for which the Potency result was “inactive”. Take `Cc1noc(C)c1COc1ccc(C(=O)O)cc1`: the Potency result was “inactive”. With `CCc1ccccc1NC(=O)CN(C)C(=O)CSc1nnc(Nc2cccc(C)c2C)s1`, the Potency result is “inactive”. The entry for `O=C(CSC1=NS(=O)(=O)c2ccccc2N1)Nc1nccs1` is “inactive”; for `C=CC[n+]1c(/C=C/c2ccc(OC(C)=O)c(OC)c2)ccc2ccccc21` it is “inactive”. Next, `Cc1cccc(NC(=O)c2cc3c(=O)n4ccccc4nc3s2)c1`: “inactive”; `Cc1cccc(N2CCN(Cc3ccc(Br)o3)CC2)c1C`: “inactive”. Next, `Cc1ccc(C2=NS(=O)(=O)N(C)C(C(=O)NC3CCCC3)=C2)cc1`: “inactive”.
